# Reference: PubChem BioAssay (EPA / NIEHS)
# Records with an inconclusive call do not appear. Calls of active or inactive are those of the source. The calls were made as follows: active = hit-call score of the fitted dose curve at least 0.9, where 1 is the maximum; inconclusive = response in the unintended direction; inactive = score below 0.9.
# Assay: Tanguay_ZF_120hpf_SWIM_legacy: (Legacy) Oregon State University Tanguay Lab 120 Hour Post-fertilization zebrafish Assay for Swim Bladder Malformation (AID 2283654);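 also: swim bladder malformation in each larva scored yes or no under brightfield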
# Method in brief: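 Scoring is binary for swim bladder defects at 120 hpf, by brightfield inspection of zebrafish larvae. Embryos were exposed singly from 6 hpf after pronase dechorionation, at 28C with 0.64% DMSO; mortality excluded scoring.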
Compound,outcome,AC50
CCCCCCCCCCCCCCCC,inactive,–
Cc1ccc(C)c(O)c1C,inactive,–
CNCc1cc(F)ccc1Oc1ccc(Cl)c(Cl)c1,inactive,–
NCC1(Cc2noc(=O)[nH]2)CCCCC1,inactive,–
NS(=O)(=O)c1cc2c(cc1Cl)NCNS2(=O)=O,inactive,–
Oc1ccc2ccccc2c1N=Nc1ccccc1,–,51.7 µM (active)
Nc1ccc(S(=O)(=O)c2ccc(N)cc2)cc1,inactive,–
Cc1cccc(C)c1O,inactive,–
CN[C@H]1CC[C@@H](c2ccc(Cl)c(Cl)c2)c2ccc(S(N)(=O)=O)cc21,inactive,–
CC1=C(/C=C/C(C)=C/C=C/C(C)=C/CO)C(C)(C)CCC1,inactive,–
CC(CO)OC(C)CO (configuration not stated) (tested in a mixture with another compound),inactive,–
CC1(C)NC(=O)NC1=O,inactive,–
COc1ccc(C)cc1N,inactive,–
c1cc(-c2ccncc2)ccn1,inactive,–
Nc1ccc2c(c1)C(=O)c1ccccc1C2=O,inactive,–
Cc1ccc(Cl)cc1,inactive,–
NC(=O)Cn1c(=O)cc(CCN2CCN(c3nccc4sccc34)CC2)c2ccc(F)cc21,inactive,–
C=CCOC(=O)c1ccccc1C(=O)OCC=C,–,46.4 µM (active)
CCCCCCCCCCCC(=O)OC,inactive,–
C[C@]12C=CC(=O)C=C1CC[C@@H]1[C@@H]2C(=O)C[C@@]2(C)[C@H]1CC[C@]2(O)C(=O)CO,inactive,–
Cc1ccc(N(C)C)cc1,inactive,–
Cc1c(C(=O)O)c(O)cc2c1C(=O)c1c(O)c([C@@H]3O[C@H](CO)[C@@H](O)[C@H](O)[C@H]3O)c(O)c(O)c1C2=O,inactive,–
